About 79,000 compounds went through this panel and 15% of them were active in at least one assay; those are over-represented in the sample as a whole. Active and inactive are the calls of the source. Cut-off read from the data, not from the text of the source: active = growth inhibition above about 70%; inactive = the rest.
Legend:
[1] = NCI Yeast Anticancer Drug Screen. Data for the wt1 strain (AID 149);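 note: 0% = growth of vehicle-treated wt1 cultures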; conditions: S. cerevisiae wt1 strain (SPY 50644) growth inhibition, active compounds read high
How it was run: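 Yeast wt1 strain exposed to compounds; growth inhibition measured relative to vehicle-treated controls.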

[2] = NCI Yeast Anticancer Drug Screen. Data for the rad50EPP+ strain (AID 151);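 note: 0% = growth of vehicle-treated control cultures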; conditions: S. cerevisiae rad50 mutant strain, active compounds read high
How it was run: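 Yeast strain carrying rad50 alteration (rad50EPP+) exposed to compounds; growth inhibition measured relative to vehicle-treated controls.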

[3] = NCI Yeast Anticancer Drug Screen. Data for the mgt1 strain (AID 153); conditions: S. cerevisiae mgt1 mutant growth inhibition, active compounds read high
How it was run: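 Yeast mgt1 strain (DNA repair/cell-cycle alteration panel) exposed to compounds; growth inhibition measured relative to vehicle-treated controls.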

[4] = NCI Yeast Anticancer Drug Screen. Data for the rad50 strain (AID 155);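 note: 0% = growth of vehicle-only cultures of the same strain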; conditions: S. cerevisiae rad50 strain growth inhibition, active compounds read high
How it was run: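 Yeast carrying a defined DNA repair defect were exposed to test compounds, and growth was compared with vehicle-treated controls to give percent inhibition.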

[5] = NCI Yeast Anticancer Drug Screen. Data for the rad14 strain (AID 159);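 note: 0% = growth of vehicle-treated control cultures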; conditions: S. cerevisiae rad14 strain growth inhibition, active compounds read high
How it was run: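 Yeast cells carrying a defined DNA-repair defect were exposed to compounds, and growth inhibition was calculated relative to vehicle-treated control cultures.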

[6] = NCI Yeast Anticancer Drug Screen. Data for the sgs1 mgt1 strain (AID 161);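 note: 0% = growth of cultures given vehicle only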; conditions: S. cerevisiae sgs1 mgt1 strain, active compounds read high
How it was run: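 Growth of a repair-deficient yeast mutant was monitored after compound treatment and expressed as inhibition relative to vehicle-treated cultures.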

[7] = NCI Yeast Anticancer Drug Screen. Data for the CLN2oe strain (AID 163);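 note: 0% = growth of vehicle-only control cultures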; conditions: S. cerevisiae CLN2oe strain, active compounds read high
How it was run: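 Yeast cells carrying a defined cell-cycle control alteration were exposed to test compounds. Growth inhibition was scored against vehicle-treated control cultures.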

[8] = NCI Yeast Anticancer Drug Screen. Data for the cln2 rad14 strain (AID 165);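 note: 0% = growth equal to vehicle treated cultures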; conditions: S. cerevisiae cln2 rad14 strain, active compounds read high
How it was run: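 Yeast carrying cln2 and rad14 alterations (cell cycle control and DNA damage repair) were exposed to compounds. Growth inhibition was measured against vehicle-treated controls.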

[9] = NCI Yeast Anticancer Drug Screen. Data for the bub3 strain (AID 167); conditions: S. cerevisiae bub3 mutant strain, active compounds read high
How it was run: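 Compounds were applied to a genetically altered yeast strain carrying a cell-cycle control defect. Growth inhibition was scored against vehicle-treated controls.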

[10] = NCI Yeast Anticancer Drug Screen. Data for the wt2 strain (AID 169);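 note: 0% = growth of vehicle-treated yeast cultures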; conditions: S. cerevisiae wt2 strain growth inhibition, active compounds read high
How it was run: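 Yeast cells were exposed to test compounds, and growth inhibition was measured relative to vehicle-treated controls.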

[11] = NCI Yeast Anticancer Drug Screen. Data for the mlh1 strain (AID 171);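 note: 0% = growth of vehicle-treated control cultures of the same strain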; conditions: S. cerevisiae mlh1 strain growth inhibition, active compounds read high
How it was run: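 Yeast carrying a defined genetic alteration in DNA damage repair or cell cycle control were exposed to test compounds. Growth inhibition was measured relative to vehicle-treated controls.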

[12] = NCI Yeast Anticancer Drug Screen. Data for the sgs1 strain (AID 173);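 note: 0% = growth of vehicle-only control cultures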; conditions: S. cerevisiae sgs1 mutant, active compounds read high
How it was run: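 Yeast mutant strains carrying defined defects in DNA damage repair or cell cycle control were exposed to test compounds. Growth inhibition was scored against vehicle-treated controls.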

[13] = NCI Yeast Anticancer Drug Screen. Data for the mlh1 rad18 strain (AID 175); conditions: S. cerevisiae mlh1 rad18 strain growth inhibition, active compounds read high
How it was run: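 Growth inhibition of the yeast strain was measured after compound exposure and expressed relative to vehicle-treated controls. The strain carries defined defects in DNA damage repair.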

[14] = NCI Yeast Anticancer Drug Screen. Data for the rad18 strain (AID 177); conditions: S. cerevisiae rad18 mutant growth inhibition, active compounds read high
How it was run: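 Yeast carrying a defined DNA damage repair alteration were exposed to compounds. Growth inhibition was expressed relative to vehicle-treated controls.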

[15] = NCI Yeast Anticancer Drug Screen. Data for the mec2-1 strain (AID 157); conditions: S. cerevisiae mec2-1 strain, active compounds read high
How it was run: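 mec2-1 yeast strain, carrying an alteration in DNA damage repair or cell cycle control, was exposed to compounds; growth inhibition was measured relative to vehicle-treated controls.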

[16] = at 5.0 µM (retest, dose inferred, filed as 0.5)
[17] = at 50.0 µM (retest, dose inferred, filed as 5.0)

Measured: growth inhibition

c1cc(Nc2ccc3c(c2)OCO3)c2cc(C3CCCCC3)ccc2n1
active: [3]; at 100.0 µM 85% | [4]; at 50.0 µM 99.3% | [4]; at 100.0 µM 73% | [5]; at 100.0 µM 78% | [6]; at 50.0 µM 99.2% | [8]; at 50.0 µM 98.7% | [9]; [17] 98% | [9]; at 50.0 µM 98.6% | [9]; at 100.0 µM 74% | [10]; at 100.0 µM 81% | [11]; at 100.0 µM 82% | [12]; at 100.0 µM 86% | [13]; [17] 73% | [13]; at 50.0 µM 99.5% | [14]; at 100.0 µM 85%
inactive: [1]; at 1.2 µM 0% | [1]; at 3.7 µM 0% | [1]; at 11.0 µM -4% | [1]; at 33.0 µM -6% | [1]; at 100.0 µM 34% | [2]; at 1.2 µM 1% | [2]; at 3.7 µM -2% | [2]; at 11.0 µM -2% | [2]; at 33.0 µM -3% | [2]; at 100.0 µM 23% | [3]; at 1.2 µM -2% | [3]; at 3.7 µM -4% | [3]; at 11.0 µM -3% | [3]; at 33.0 µM -6% | [4]; at 1.2 µM 19% | [4]; at 3.7 µM -14% | [4]; [16] 4% | [4]; at 11.0 µM 5% | [4]; at 33.0 µM 5% | [4]; [17] 48% | [5]; at 1.2 µM 5% | [5]; at 3.7 µM 5% | [5]; at 11.0 µM 7% | [5]; at 33.0 µM 15% | [6]; [16] 0% | [6]; [17] 46% | [7]; at 1.2 µM 1% | [7]; at 3.7 µM 3% | [7]; at 11.0 µM -1% | [7]; at 33.0 µM 4% | [7]; at 100.0 µM 52% | [8]; [16] 40% | [8]; [17] 46% | [9]; at 1.2 µM -1% | [9]; at 3.7 µM -3% | [9]; [16] 10% | [9]; at 11.0 µM -2% | [9]; at 33.0 µM 8% | [10]; at 1.2 µM 0% | [10]; at 3.7 µM -1% | [10]; at 11.0 µM -2% | [10]; at 33.0 µM 0% | [11]; at 1.2 µM -1% | [11]; at 3.7 µM -1% | [11]; at 11.0 µM -2% | [11]; at 33.0 µM 2% | [12]; at 1.2 µM -1% | [12]; at 3.7 µM -2% | [12]; at 11.0 µM -7% | [12]; at 33.0 µM 5% | [13]; [16] 7% | [14]; at 1.2 µM -3% | [14]; at 3.7 µM -7% | [14]; at 11.0 µM -14% | [14]; at 33.0 µM -16%

Cc1cccc(N2CCN(C(=O)/C(=C/c3ccccc3)NC(=O)c3ccccc3)CC2)c1
active: [14]; at 100.0 µM 70%
inactive: [1]; at 1.2 µM -3% | [1]; at 3.7 µM -1% | [1]; at 11.0 µM -2% | [1]; at 33.0 µM 24% | [1]; at 100.0 µM 31% | [2]; at 1.2 µM 2% | [2]; at 3.7 µM 0% | [2]; at 11.0 µM 0% | [2]; at 33.0 µM 2% | [2]; at 100.0 µM -9% | [4]; at 1.2 µM -4% | [4]; at 3.7 µM -48% | [4]; [16] -1% | [4]; at 11.0 µM 29% | [4]; at 33.0 µM 59% | [4]; [17] 48% | [4]; at 50.0 µM 12.3% | [4]; at 100.0 µM 68% | [15]; at 1.2 µM -1% | [15]; at 3.7 µM 0% | [15]; [16] -3% | [15]; at 11.0 µM 8% | [15]; at 33.0 µM 36% | [15]; [17] -26% | [15]; at 50.0 µM 2.95% | [15]; at 100.0 µM 43% | [5]; at 1.2 µM -4% | [5]; at 3.7 µM -6% | [5]; at 11.0 µM 0% | [5]; at 33.0 µM 28% | [5]; at 100.0 µM 35% | [6]; [16] 0% | [6]; [17] 56% | [6]; at 50.0 µM -13.3% | [7]; at 1.2 µM -6% | [7]; at 3.7 µM -6% | [7]; at 11.0 µM 3% | [7]; at 33.0 µM 38% | [7]; at 100.0 µM 33% | [8]; [16] -5% | [8]; [17] 35% | [8]; at 50.0 µM -12.5% | [9]; at 1.2 µM -3% | [9]; at 3.7 µM -1% | [9]; [16] -41% | [9]; at 11.0 µM 5% | [9]; at 33.0 µM 41% | [9]; [17] 38% | [9]; at 50.0 µM 10.1% | [9]; at 100.0 µM 38% | [10]; at 1.2 µM -2% | [10]; at 3.7 µM 6% | [10]; at 11.0 µM 1% | [10]; at 33.0 µM 38% | [10]; at 100.0 µM 46% | [11]; at 1.2 µM -1% | [11]; at 3.7 µM -2% | [11]; at 11.0 µM 4% | [11]; at 33.0 µM 41% | [11]; at 100.0 µM 48% | [12]; at 1.2 µM -2% | [12]; at 3.7 µM 2% | [12]; at 11.0 µM 16% | [12]; at 33.0 µM 53% | [12]; at 100.0 µM 59% | [13]; [16] 1% | [13]; [17] 64% | [13]; at 50.0 µM 25.9% | [14]; at 1.2 µM -2% | [14]; at 3.7 µM 0% | [14]; at 11.0 µM 5% | [14]; at 33.0 µM 51%

Nc1ccc2cc(Br)c3ccccc3c2c1
inactive: [1]; at 1.2 µM 0% | [1]; at 3.7 µM 1% | [1]; at 11.0 µM -2% | [1]; at 33.0 µM -2% | [2]; at 1.2 µM 3% | [2]; at 3.7 µM 5% | [2]; at 11.0 µM 22% | [2]; at 33.0 µM 39% | [2]; at 100.0 µM 26% | [3]; at 1.2 µM -1% | [3]; at 3.7 µM -3% | [3]; at 11.0 µM -1% | [3]; at 33.0 µM -1% | [3]; at 100.0 µM -3% | [4]; at 1.2 µM 0% | [4]; at 3.7 µM 1% | [4]; [16] 5% | [4]; at 11.0 µM 1% | [4]; at 33.0 µM 16% | [4]; [17] 41% | [4]; at 100.0 µM 20% | [15]; at 1.2 µM -3% | [15]; at 3.7 µM -1% | [15]; [16] -18% | [15]; at 11.0 µM 0% | [15]; at 33.0 µM 3% | [15]; [17] 6%
active: [1]; at 100.0 µM 75% | [4]; at 50.0 µM 86.2% | [15]; at 50.0 µM 73.7%
